The source of these data is PubChem BioAssay (EPA / NIEHS).

Results filed as inconclusive are left out. The source made the active and inactive calls. How the source made its calls: active means hit-call score of the fitted dose curve at least 0.9, where 1 is the maximum; inconclusive means response in the unintended direction; inactive means score below 0.9.

A short description of the assay: Tanguay_ZF_120hpf_PFIN_legacy: (Legacy) Oregon State University Tanguay Lab 120 Hour Post-fertilization zebrafish Assay for Pectoral Fin Malformation (AID 2283648).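 Further: each larva judged yes or no for fin defect by brightfield with dead larvae skipped.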 Here is the method:
Tanguay_ZF_120hpf_legacy is a whole embryo, multiplexed endpoint assay using zebrafish larvae exposed for 120 hours post fertilization on a 96-well plate.Tanguay_ZF_120hpf_PFIN_legacy is one of one assay component(s) measured or calculated from the Tanguay_ZF_120hpf_legacy assay. It is designed to make measurements of zebrafish development as detected with brightfield microscopy of developing zebrafish embryos.Data from the assay component Tanguay_ZF_120hpf_PFIN_legacy was analyzed into 1 assay endpoints. This assay endpoint, Tanguay_ZF_120hpf_PFIN_legacy, was analyzed in the positive analysis fitting direction relative to DMSO as the negative control and baseline of activity. Using a type of morphology reporter, gain-of-signal activity can be used to understand changes in developmentals as they relate to the whole embryo. To generalize the intended target to other relatable targets, this assay endpoint is annotated to the zebrafish development intended target family, where the subfamily is pectoral fin morphogenesis.
Zebrafish husbandry: Tropical 5D wild-type adult zebrafish were housed in at an approximate density of 1000 per 100 gallon tank at the Sinnhuber Aquatic Research Laboratory, Oregon State University, Corvallis, OR. Each tank was kept at standard laboratory conditions of 28C on a 14-h light/10-h dark photoperiod in fish water consisting of reverse osmosis water supplemented with a commercially available salt (Instant Ocean). Spawning funnels were placed into the tanks the night prior, and embryos were collected and staged. To increase bioavailability, the chorion was enzymatically removed using pronase (63.6mg/ml, >/= 3.5U/mg, Sigma-Aldrich: P5147) at 4 hours post fertilization (hpf) using a custom automated dechorionator.Chemical exposures: Six hpf dechorionated embryos were placed 1 embryo per well in a 96-well plate prefilled with 90 ul of EM using automated embryo placement systems (AEPS). Ten microliters of each row of dilution plate 2 was added to 2 exposure plates. The final DMSO concentration used was 0.64% (vol/vol). Thirty-two embryos were also exposed to 5uM trimethyltin chloride (positive control). Plates were sealed to prevent evaporation and foil covered to reduce light exposure and kept in a 28C incubator. Embryos were statically exposed until 120 hpf. At 24 hpf, embryos were assessed for photomotor response using a custom photomotor response analysis tool (PRAT) and for developmental toxicity endpoints (MO24: mortality at 24 hpf, DP: developmental progression, SM: spontaneous movement, and NC: notochord distortion). At 120 hpf, locomotor activity was measured using Viewpoint Zebralab and assessed for 18 endpoints. Zebrafish acquisition and analysis program (ZAAP), a custom program designed to inventory, acquire, and manage zebrafish data, was used to collect developmental endpoints as either present or absent (i.e., binary responses were recorded). If mortality occurred for an embryo (at either 24 or 120 hpf), the non-mortality endpoints were not measured.
With `CSC1=N[C@@](C)(c2ccccc2)C(=O)N1Nc1ccccc1`, the compound was called inactive.
Turning to `CSc1nc(NC(C)C)nc(NC(C)C)n1`, the compound was classed as inactive.
The same measure, in the same setting: with `CN1COCN(Cc2cnc(Cl)s2)C1=N[N+](=O)[O-]` the entry was “inactive”; with `CCCCN(CC)c1c([N+](=O)[O-])cc(C(F)(F)F)cc1[N+](=O)[O-]`, “inactive”; with `COP(=O)(NC(C)=O)SC` (stereo not given), “inactive”.
Consider `COc1cccc(C(=O)NN(C(=O)c2cc(C)cc(C)c2)C(C)(C)C)c1C`, for which the result was inactive.
Regarding `COP(=O)(OC)SCn1c(=O)oc2cc(Cl)cnc21`, the outcome was inactive.
The same measure, in the same setting: for `CC[C@H](C)[C@H]1O[C@]2(C=C[C@@H]1C)C[C@@H]1C[C@@H](C/C=C(\C)[C@@H](O[C@H]3C[C@H](OC)[C@@H](O[C@H]4C[C@H](OC)[C@@H](NC)[C@H](C)O4)[C@H](C)O3)[C@@H](C)/C=C/C=C3\CO[C@@H]4[C@H](O)C(C)=C[C@@H](C(=O)O1)[C@]34O)O2` the value was “inactive”.
Still for that read-out and setting: with `CCc1cccc(CC)c1N(COC)C(=O)CCl` the entry was “inactive”; with `CCc1cnc(C2=NC(C)(C(C)C)C(=O)N2)c(C(=O)O)c1` (stereo not given), “inactive”.
With `CN(C)NC(=O)CCC(=O)O`, the compound was called inactive.
For `COP(=O)(OC)C(O)C(Cl)(Cl)Cl` (stereo not given), the call was inactive.
Same read-out and setting: for `O=[N+]([O-])c1cc(C(F)(F)F)c(Cl)c([N+](=O)[O-])c1Nc1ncc(C(F)(F)F)cc1Cl` the value was “inactive”; for `Cc1cc(C2CC2)nc(Nc2ccccc2)n1`, “inactive”; for `Nc1nc(N)nc(NC2CC2)n1`, “inactive”.
On the same count and under the same terms, for `N#CSCSC#N` the value was “inactive”.
In general, AC50 refers to the concentration giving half of the maximal activity seen. As for `COc1ccc(C(=CC(=O)N2CCOCC2)c2ccc(Cl)cc2)cc1OC`, the AC50 was 45.5 µM (active).
On to `CON=C(C(=O)OC)c1ccccc1CON=C(C)c1cccc(C(F)(F)F)c1`, for which the outcome was inactive.
Take `CC1=NNC(=O)N(/N=C/c2cccnc2)C1`: the compound was classed as inactive.
On the same count and under the same terms, for `C=C(C)[C@H]1Cc2c(ccc3c2O[C@@H]2COc4cc(OC)c(OC)cc4[C@@H]2C3=O)O1` the value was “inactive”.
Still for that read-out and setting: for `Cc1ccn2nc(S(=O)(=O)Nc3c(F)cccc3F)nc2n1` the value was “inactive”; for `CN(C)[C@@H]1C(=O)C(C(N)=O)=C(O)[C@@]2(O)C(=O)C3=C(O)c4c(O)cccc4[C@@](C)(O)[C@H]3[C@H](O)[C@@H]12`, “inactive”.
Still for that read-out and setting: with `CC(Oc1cccc(Cl)c1)C(=O)O` (stereo not given) the entry was “inactive”; with `CCOP(=O)(SC(C)CC)N1CCSC1=O` (stereo not given), “inactive”.
With `CCOP(=S)(OCC)SCCSCC`, the outcome was inactive.
For the compound `Cc1nn(-c2cc(NS(C)(=O)=O)c(Cl)cc2Cl)c(=O)n1C(F)F`, the outcome was inactive.
The same measure, in the same setting: with `CCOC(=O)COc1cc(-c2nn(C)c(OC(F)F)c2Cl)c(F)cc1Cl` the entry was “inactive”.
As to `FC(F)C(F)(F)OCC(Cn1cncn1)c1ccc(Cl)cc1Cl` (stereo not given), the AC50 is 46.6 µM (active).
On the same count and under the same terms, with `CCOP(=O)(NC(C)C)Oc1ccc(SC)c(C)c1` (stereo not given) the figure was 16.9 µM (active).
Regarding `CSc1nnc(C(C)(C)C)c(=O)n1N`, the call was inactive.
As for `CC(C)[C@H](C(=O)O[C@H](C#N)c1cccc(Oc2ccccc2)c1)c1ccc(Cl)cc1`, the AC50 is 1.17 µM (active).
Take `O=C(O)c1cc(Oc2ccc(C(F)(F)F)cc2Cl)ccc1[N+](=O)[O-]`: the compound was classed as inactive.
Still for that read-out and setting: for `CNC(=O)ON=C(C)SC` the value was “inactive”; for `CCCSP(=O)(OCC)Oc1ccc(Br)cc1Cl` (stereo not given), “inactive”; for `COc1cc(OC)nc(Sc2cccc(Cl)c2C(=O)O)n1`, “inactive”.
With `CNC(=O)Oc1cccc2c1OC(C)(C)O2`, the outcome was inactive.
Turning to `CC1(C(=O)Nc2ccc(O)c(Cl)c2Cl)CCCCC1`, the result was inactive.
`CCOP(=S)(OCC)OC(Cl)C(Cl)(Cl)Cl` (stereo not given): the result was inactive.
Consider `C[Si](Cn1cncn1)(c1ccc(F)cc1)c1ccc(F)cc1`, for which the AC50 was 20.9 µM (active).
As for `CCCSP(=O)(OCC)SCCC`, the compound was classed as inactive.
